Data from PubChem BioAssay.
For some of these results: Entries with a potency or affinity are not part of this list. Active and inactive are the calls of the source.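 Rule for the calls, unless noted: active = fluorescence ratio normalized to control raised more than 50% in primary screen plus both repeat runs; inactive = the rest.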

Experiments:
[1] = test system: TRPC4 beta (transient receptor potential cation channel C4), mouse; test: TRPC4 cation channel opening, retest – cell-based, Fluo4 calcium, HEK293 TRPC4beta/mu-opioid, duplicates, 10 µM, confirmation (AID 2426); conditions: Fluo4 calcium fluorescence, at 10 µM; hits give high values
[2] = test system: transient receptor potential cation channel C4 beta (TRPC4), mouse; test: TRPC4 cation channel opening, second retest – cell-based, second round, Fluo4, HEK293 TRPC4beta/mu-opioid, 1 µM, confirmation (AID 2461;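 active = primary screen active and over 50% activation in each of two duplicate runs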); conditions: Fluo4 calcium fluorescence, at 1 µM; hits give high values
[3] = test system: TRPC4 (transient receptor potential cation channel C4 beta), mouse; test: potentiation of DAMGO EC20 TRPC4 response – cell-based, second round, Fluo-4, HEK293 TRPC4beta/mu-opioid, 1 µM, confirmation (AID 2554;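 active = primary screen hit whose fluorescence ratio, in both repeats, exceeds the weak agonist control mean by 3 SD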); conditions: DAMGO EC20, Fluo-4 calcium flux, at 1 µM; hits give high values
[4] = test system: TRPC4 beta (transient receptor potential cation channel C4), mouse; test: potentiation of DAMGO EC20 TRPC4 response – cell-based, Fluo-4, HEK293 TRPC4beta/mu-opioid, confirmation (AID 2555;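 active = primary screen hit whose calcium fluorescence ratio, in both repeats, exceeds the weak agonist control mean by 3 SD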); conditions: DAMGO EC20, Fluo-4 calcium flux, at 10 µM; hits give high values
[5] = target: Short transient receptor potential channel 4 (Mus musculus) (UniProt Q9QUQ5); test: blockers of DAMGO-evoked TRPC4 calcium flux – cell-based, Fluo4, HEK293 TRPC4beta/mu-opioid, confirmation (AID 2636;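 active = calcium signal cut by more than 3 SD below the full-agonist control yet still positive, in both repeats and the earlier primary screen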); conditions: at 10 µM; hits give high values
Short transient receptor potential channel 4 (Mus musculus), sequence (Q9QUQ5 whole entry, looked up): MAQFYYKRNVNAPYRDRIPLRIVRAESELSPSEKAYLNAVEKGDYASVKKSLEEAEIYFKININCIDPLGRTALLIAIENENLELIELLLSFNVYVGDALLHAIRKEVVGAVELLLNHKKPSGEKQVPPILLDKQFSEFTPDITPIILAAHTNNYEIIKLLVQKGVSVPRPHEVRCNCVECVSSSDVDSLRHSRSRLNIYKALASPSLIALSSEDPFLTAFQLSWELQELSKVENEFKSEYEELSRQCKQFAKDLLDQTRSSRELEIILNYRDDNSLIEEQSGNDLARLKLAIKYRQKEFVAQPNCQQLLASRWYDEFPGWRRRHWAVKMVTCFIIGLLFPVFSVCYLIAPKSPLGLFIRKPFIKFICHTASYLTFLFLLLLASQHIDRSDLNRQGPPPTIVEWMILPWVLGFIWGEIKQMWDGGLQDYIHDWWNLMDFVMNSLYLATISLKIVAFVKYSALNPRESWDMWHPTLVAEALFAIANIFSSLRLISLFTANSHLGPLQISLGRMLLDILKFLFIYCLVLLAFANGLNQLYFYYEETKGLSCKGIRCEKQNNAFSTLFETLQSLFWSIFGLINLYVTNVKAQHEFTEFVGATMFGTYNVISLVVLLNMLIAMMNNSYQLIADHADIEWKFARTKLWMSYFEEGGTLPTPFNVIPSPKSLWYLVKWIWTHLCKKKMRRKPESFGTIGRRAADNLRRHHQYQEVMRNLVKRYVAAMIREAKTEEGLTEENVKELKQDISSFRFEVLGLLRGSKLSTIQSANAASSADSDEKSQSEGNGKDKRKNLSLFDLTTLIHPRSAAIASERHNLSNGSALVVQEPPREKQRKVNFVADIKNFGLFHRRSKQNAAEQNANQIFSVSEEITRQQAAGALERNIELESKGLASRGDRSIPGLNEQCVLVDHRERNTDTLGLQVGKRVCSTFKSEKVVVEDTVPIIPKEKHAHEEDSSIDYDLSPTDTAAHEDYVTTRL

[6] = target: Short transient receptor potential channel 4 (Mus musculus) (UniProt Q9QUQ5); test: blockers of DAMGO-evoked TRPC4 calcium flux – cell-based, second round, Fluo4, HEK293 TRPC4beta/mu-opioid, 1 µM, confirmation (AID 2637;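 active = calcium signal ratio cut to more than 3 SD under the fully stimulated control mean yet still positive, in both repeats and the primary screen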;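 for inhibition: percent of integrated ratio relative to wells lacking test compound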); conditions: at 1 µM; hits give high values
[7] = target: Short transient receptor potential channel 4 (Mus musculus) (UniProt Q9QUQ5); test: calcium entry via TRPC4 opening agents – cell-based, HEK293 TRPC4/mu-opioid, Fluo-4 calcium, dose response (AID 434937;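 active = primary screen activator hit with a dose response curve and TRPC4 channel activation at any tested dose; inactive = no activation, no dose response, or not a primary hit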); conditions: HEK293 TRPC4 cells, Fluo-4 calcium fluorescence ratio; series mostly up to 20 µM
[8] = target: Short transient receptor potential channel 4 (Mus musculus) (UniProt Q9QUQ5); test: potentiation of DAMGO-evoked TRPC4 calcium signal – cell-based, HEK293 TRPC4/mu-opioid, Fluo-4 calcium, EC20 DAMGO, dose response (AID 434941;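 active = earlier screen potentiator hit that boosts the TRPC4 ion channel at some dose, with a dose response; inactive = no potentiation, no dose response, or not a prior hit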;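 note: calcium entry triggered by an EC20 dose of DAMGO at the co-expressed mu-opioid receptor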); conditions: HEK293 TRPC4/mu-opioid cells, Fluo-4 calcium fluorescence; series mostly up to 20 µM
[9] = target: Short transient receptor potential channel 6 (Mus musculus) (UniProt Q61143); test: TRPC6 blockade by TRPC4 inhibitor hits – cell-based, HEK293, membrane potential dye, duplicate, selectivity assay for TRPC4 inhibitor project, confirmation (AID 434948;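 active = active in primary screen and both duplicates, each dropping signal beyond three positive-control SD with fluorescence still positive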); conditions: HEK293 TRPC6, membrane potential dye fluorescence, at 10 µM, stimulated with maximal-effect acetylcholine; hits give high values
Short transient receptor potential channel 6 (Mus musculus), sequence (Q61143 whole entry, looked up): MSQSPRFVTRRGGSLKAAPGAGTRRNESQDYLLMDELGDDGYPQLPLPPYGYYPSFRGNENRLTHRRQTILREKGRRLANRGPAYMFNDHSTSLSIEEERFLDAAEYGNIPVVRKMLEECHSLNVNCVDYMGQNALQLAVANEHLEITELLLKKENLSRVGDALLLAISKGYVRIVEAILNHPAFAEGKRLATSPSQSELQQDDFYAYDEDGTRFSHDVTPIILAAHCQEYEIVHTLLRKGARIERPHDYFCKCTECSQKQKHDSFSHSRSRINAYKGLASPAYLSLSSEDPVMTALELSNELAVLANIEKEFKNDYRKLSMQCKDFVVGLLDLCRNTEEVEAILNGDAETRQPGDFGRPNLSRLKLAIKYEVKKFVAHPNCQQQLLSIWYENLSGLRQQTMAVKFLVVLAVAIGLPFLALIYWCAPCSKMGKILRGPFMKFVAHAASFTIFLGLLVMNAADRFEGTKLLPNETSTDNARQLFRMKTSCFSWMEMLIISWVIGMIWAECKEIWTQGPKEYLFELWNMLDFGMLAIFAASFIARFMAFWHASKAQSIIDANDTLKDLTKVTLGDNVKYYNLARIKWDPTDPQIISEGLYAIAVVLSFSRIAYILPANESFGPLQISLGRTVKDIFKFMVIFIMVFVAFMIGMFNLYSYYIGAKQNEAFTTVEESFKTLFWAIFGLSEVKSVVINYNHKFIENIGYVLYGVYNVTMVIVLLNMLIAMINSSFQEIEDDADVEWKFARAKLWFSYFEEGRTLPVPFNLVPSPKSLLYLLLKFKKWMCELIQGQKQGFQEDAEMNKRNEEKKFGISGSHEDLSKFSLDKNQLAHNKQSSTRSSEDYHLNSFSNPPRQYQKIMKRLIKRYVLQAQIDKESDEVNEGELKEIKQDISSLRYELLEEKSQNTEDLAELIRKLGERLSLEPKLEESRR

[10] = target: Short transient receptor potential channel 6 (Mus musculus) (UniProt Q61143); test: TRPC6 opening by TRPC4 activator hits – cell-based, HEK293, membrane potential dye, duplicate, selectivity assay for TRPC4 activator project, confirmation (AID 434950;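 active = membrane potential signal rise above negative control mean plus 3 SD in both duplicates, also active in the earlier TRPC4 screen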); conditions: HEK293 TRPC6, membrane potential fluorescence, at 10 µM; activation: hits give high values; outcome: activation
[11] = target: Short transient receptor potential channel 6 (Mus musculus) (UniProt Q61143); test: positive modulators of mouse TRPC6 channel – HEK293 cells, membrane potential dye, duplicate, selectivity assay for TRPC4 potentiator project, confirmation (AID 434952;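 active = compound raising the membrane signal above positive-control mean plus 3 SD in both repeats, and a primary screen hit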); conditions: HEK293 TRPC6, membrane potential dye fluorescence, at 10 µM, maximal acetylcholine added after compound; hits give high values
[12] = target: Short transient receptor potential channel 4 (Mus musculus) (UniProt Q9QUQ5); test: calcium flux activators in TRPC4/5HT1a cells, counter-screen for TRPC4 activator project, cell-based, second counter screen, HEK293 TRPC4/5HT1a, Fluo-4 (AID 434977;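 active = calcium signal rise above buffer-control mean plus 5 SD in both duplicates, and also a hit in the primary screen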); conditions: Fluo-4 calcium flux, at 10 µM; hits give high values
[13] = serotonin-gated TRPC4 signal block – cell-based, second counter screen, HEK293 TRPC4/5HT1a, Fluo-4, counter-screen for TRPC4 inhibitor project, confirmation (AID 434978;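 active = primary screen active whose calcium signal fell more than 3 SD beyond the full-serotonin control mean in both duplicate plates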;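 for outcome: serotonin given first at submaximal then at maximal dose after compound preincubation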); conditions: Fluo-4 calcium flux, at 10 µM, serotonin added to trigger calcium flux; hits give high values
[14] = test system: TRPC4 (mouse), co-expressed with 5HT1a in HEK293; test: enhancement of serotonin-evoked TRPC4 response – cell-based, second counter screen, HEK293 TRPC4/5HT1a, Fluo-4, counter-screen for TRPC4 potentiator project, confirmation (AID 434979;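 active = signal rise over 3 SD above mean of control wells given weak agonist, in both repeats and first screen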); conditions: Fluo-4 calcium flux, at 10 µM, serotonin added at its EC20 dose; hits give high values
[15] = nonspecific calcium rise without TRPC4 – cell-based, HEK293 mu-opioid receptor line, counter-screen for TRPC4 activator project, confirmation (AID 449723;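 active = hit in primary screen, with calcium signal over 5 SD above buffer well mean in both duplicates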;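 note: counter screen cells carry the mu-opioid receptor alone and lack TRPC4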); conditions: HEK293 mu-opioid cells, Fluo-4 calcium fluorescence, at 10 µM; hits give high values
[16] = nonspecific potentiation of DAMGO calcium response – cell-based, HEK293 mu-opioid receptor line, counter-screen for TRPC4 allosteric potentiator project, confirmation (AID 449724;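 active = calcium signal rise more than 3 SD above the low-dose agonist control mean, in both duplicate plates and the primary screen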); conditions: HEK293 mu-opioid receptor cells, Fluo-4 calcium flux, at 10 µM, compound added before EC20 DAMGO stimulus; hits give high values

SMILES	outcome [1]	outcome [2]	outcome [3]	outcome [4]	inhibition [5]	inhibition [6]	outcome [7]	outcome [8]	outcome [9]	outcome [10]	outcome [11]	outcome [12]	inhibition [13]	outcome [14]	outcome [15]	outcome [16]	outcome [6]	outcome [5]	inhibition [9]	outcome [13]
COc1cccc2cc(C(N)=O)/c(=N\NC(=O)c3ccccc3)oc12	inactive	inactive	inactive	inactive	73% (active)	44% (active)	inactive	inactive	inactive	inactive	inactive	inactive	40.1% (active)	inactive	inactive	inactive	–	–	–	–
CC(=O)OCCCN1C(=O)c2cccc3cc(Br)cc(c23)C1=O	inactive	inactive	inactive	inactive	96% (active)	55% (active)	inactive	inactive	inactive	inactive	inactive	inactive	14.5% (active)	inactive	inactive	inactive	–	–	–	–
COc1cc2ccccc2c2c1CCCC2=O	inactive	inactive	inactive	inactive	85% (active)	–	inactive	inactive	inactive	inactive	inactive	inactive	26.2% (active)	inactive	inactive	inactive	inactive	–	–	–
CCn1c(=N)n(CC(=O)c2ccc(Br)s2)c2ccccc21	inactive	inactive	inactive	inactive	–	–	inactive	inactive	–	inactive	inactive	inactive	–	inactive	inactive	inactive	inactive	inactive	59% (active)	inactive
Cc1ccc(Cn2c(=N)n(CC(O)c3ccco3)c3ccccc32)cc1 (stereo unspecified)	inactive	inactive	inactive	inactive	94% (active)	63% (active)	inactive	inactive	–	inactive	inactive	inactive	17.1% (active)	inactive	inactive	inactive	–	–	37% (active)	–
O=c1c2ccccc2[nH]c(=S)n1CCN1CCN(Cc2ccccc2)CC1	inactive	inactive	inactive	inactive	75% (active)	44% (active)	inactive	inactive	inactive	inactive	inactive	inactive	–	inactive	inactive	inactive	–	–	–	inactive
c1csc(CNc2nc(-c3cccs3)nc3ccccc23)c1	inactive	inactive	inactive	inactive	78% (active)	–	inactive	inactive	inactive	inactive	inactive	inactive	29.7% (active)	inactive	inactive	inactive	inactive	–	–	–
CC(C)CCN1CCN(Cc2ccsc2)CC1CCO (stereo unspecified)	inactive	inactive	inactive	inactive	90% (active)	45% (active)	inactive	inactive	inactive	inactive	inactive	inactive	33.8% (active)	inactive	inactive	inactive	–	–	–	–
CN(CC(=O)NC1CCCc2ccccc21)C1CCCCC1 (stereo unspecified)	inactive	inactive	inactive	inactive	80% (active)	–	inactive	inactive	inactive	inactive	inactive	inactive	–	inactive	inactive	inactive	inactive	–	–	inactive
O=C1Nc2cc(C(=O)NCCCN3CCOCC3)ccc2S/C1=C/c1ccccc1F	inactive	inactive	inactive	inactive	–	–	inactive	inactive	inactive	inactive	inactive	inactive	–	inactive	inactive	inactive	inactive	inactive	–	inactive
O=C(Nc1ccnn1C1CCN(CCCC2CCCC2)CC1)c1ccccc1Cl	inactive	inactive	inactive	inactive	97% (active)	–	inactive	inactive	inactive	inactive	inactive	inactive	–	inactive	inactive	inactive	inactive	–	–	inactive
COc1ccccc1N(C(=O)c1snc(C(N)=O)c1N)C(C(=O)NC1CCCC1)c1ccc2ncccc2c1 (stereo unspecified)	inactive	inactive	inactive	inactive	41% (active)	–	inactive	inactive	inactive	inactive	inactive	inactive	40.6% (active)	inactive	inactive	inactive	inactive	–	–	–
COc1ccc(Cl)cc1N/C(N)=N/c1nc(C)cc(C)n1	inactive	inactive	inactive	inactive	94% (active)	53% (active)	inactive	inactive	–	inactive	inactive	inactive	15.3% (active)	inactive	inactive	inactive	–	–	58% (active)	–
CCOC(=O)C1(CCc2ccccc2)CCN(Cc2ccccn2)CC1	inactive	inactive	inactive	inactive	88% (active)	–	inactive	inactive	inactive	inactive	inactive	inactive	–	inactive	inactive	inactive	inactive	–	–	inactive
Cc1ccn2c(CNCCCn3cccn3)c(C(=O)N3CCCCCC3)nc2c1	inactive	inactive	inactive	inactive	78% (active)	47% (active)	inactive	inactive	inactive	inactive	inactive	inactive	–	inactive	inactive	inactive	–	–	–	inactive
Cc1cccc(C(=O)Nc2sc(-c3ccccc3)cc2C(=O)O)c1	inactive	inactive	inactive	inactive	98% (active)	–	inactive	inactive	inactive	inactive	inactive	inactive	19.4% (active)	inactive	inactive	inactive	inactive	–	–	–

SMILES	outcome [1]	outcome [2]	outcome [3]	outcome [4]	inhibition [5]	inhibition [6]	outcome [7]	outcome [8]	outcome [9]	outcome [10]	outcome [11]	outcome [12]	inhibition [13]	outcome [14]	outcome [15]	outcome [16]	outcome [6]	outcome [5]	inhibition [9]	outcome [13]
CCc1ccccc1NC(=S)N(CCCN(C)C)Cc1cc2cc3c(cc2[nH]c1=O)OCO3	inactive	inactive	inactive	inactive	94% (active)	92% (active)	inactive	inactive	inactive	inactive	inactive	inactive	19.9% (active)	inactive	inactive	inactive	–	–	–	–
CCCCCC[N+](C)(C)CC/C=C1/c2ccccc2Sc2ccc(Cl)cc21	inactive	inactive	inactive	inactive	83% (active)	61% (active)	inactive	inactive	–	inactive	inactive	inactive	31.8% (active)	inactive	inactive	inactive	–	–	42.5% (active)	–
Fc1ccc(-n2cc(CNCCc3ccncc3)c(-c3ccccc3Cl)n2)cc1	inactive	inactive	inactive	inactive	–	–	inactive	inactive	inactive	inactive	inactive	inactive	–	inactive	inactive	inactive	inactive	inactive	–	inactive
CC(NCCC(Cc1ccccc1)c1ccco1)c1ccccc1 (stereo unspecified)	inactive	inactive	inactive	inactive	97% (active)	–	inactive	inactive	–	inactive	inactive	inactive	28.4% (active)	inactive	inactive	inactive	inactive	–	39% (active)	–
CCOC(=O)C1CCN(C2CCN(C(=O)c3oc4c(C)c(C)ccc4c3C)CC2)CC1	inactive	inactive	inactive	inactive	95% (active)	–	inactive	inactive	inactive	inactive	inactive	inactive	–	inactive	inactive	inactive	inactive	–	–	inactive
CC1CCc2c(sc3ncnc(SCC(=O)Nc4ccc(C(=O)O)cc4)c23)C1 (stereo unspecified)	inactive	inactive	inactive	inactive	88% (active)	45% (active)	inactive	inactive	inactive	inactive	inactive	inactive	–	inactive	inactive	inactive	–	–	–	inactive
c1ccc(NC(=NCc2ccco2)c2ccccc2)cc1	inactive	inactive	inactive	inactive	94% (active)	45% (active)	inactive	inactive	inactive	inactive	inactive	inactive	–	inactive	inactive	inactive	–	–	–	inactive
Oc1ccc(-c2csc(-c3ccccc3)n2)cc1O	inactive	inactive	inactive	inactive	80% (active)	–	inactive	inactive	inactive	inactive	inactive	inactive	–	inactive	inactive	inactive	inactive	–	–	inactive
Cn1cc(-c2nc3ccccc3[nH]2)c2ccccc21	inactive	inactive	inactive	inactive	99% (active)	49% (active)	inactive	inactive	–	inactive	inactive	inactive	41.1% (active)	inactive	inactive	inactive	–	–	5.5% (active)	–
O=C(CCCSc1nc2ccccc2[nH]1)NCc1ccccc1Cl	inactive	inactive	inactive	inactive	88% (active)	46% (active)	inactive	inactive	inactive	inactive	inactive	inactive	27.7% (active)	inactive	inactive	inactive	–	–	–	–
O=C(C1CCN(CC2CC=CCC2)CC1)N(CCc1ccccc1)Cc1ccccc1 (stereo unspecified)	inactive	inactive	inactive	inactive	53% (active)	–	inactive	inactive	–	inactive	inactive	inactive	40.1% (active)	inactive	inactive	inactive	inactive	–	32.5% (active)	–
CC(C)CN(CC(C)C)c1nc(N)c(C#N)c(CC#N)c1C#N	inactive	inactive	inactive	inactive	85% (active)	–	inactive	inactive	inactive	inactive	inactive	inactive	39.2% (active)	inactive	inactive	inactive	inactive	–	–	–
c1ccc(-c2nc(NCc3ccco3)c3ccccc3n2)nc1	inactive	inactive	inactive	inactive	93% (active)	74% (active)	inactive	inactive	–	inactive	inactive	inactive	22.1% (active)	inactive	inactive	inactive	–	–	34.5% (active)	–
COC(=O)CSc1nnc2n(-c3ccc(OC)cc3)c(=O)c3c4c(sc3n12)CCCCC4	inactive	inactive	inactive	inactive	95% (active)	–	inactive	inactive	inactive	inactive	inactive	inactive	23% (active)	inactive	inactive	inactive	inactive	–	–	–
Oc1ccc(Nc2nc(N3CCCC3)c3ccccc3n2)cc1	inactive	inactive	inactive	inactive	95% (active)	–	inactive	inactive	–	inactive	inactive	inactive	36.8% (active)	inactive	inactive	inactive	inactive	–	39.5% (active)	–
